From PubChem BioAssay AID1981 (Southern Research Specialized Biocontainment Screening …, 2009) come the findings set out here.

As a reminder, the inhibition is the drop in the measured response relative to a control, in per cent.

Molecules are shown by their SMILES. Out of some 2,200 compounds screened, about 480 (22%) were called active. A selection follows. Measured potencies and affinities stand elsewhere. Values without a mark were called inactive. No rule for the calls is given here.

The assay in a line: S. Typhimurium GFP fluorescence modified counterscreen for PhoP regulon inhibitor project dose response (AID 1981).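 Also: 0% = induced DMSO wells and 100% = uninduced wells.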 To be noted: 4 h; series mostly up to 150 µM; inhibition: at the top concentration. Background: Counterscreens check selectivity or assay interference.
As to `CCS(=O)(=O)Nc1cc(C(=O)OC)ccc1C(=O)OC`, the “inhibition” value was -22.5%.
With `Cc1ccc(-n2nnnc2SCC(=O)Nc2ncc(Cc3ccccc3Cl)s2)cc1` the figure was 5.85%; with `CCOc1cc(CNn2cnnc2)ccc1OCC(=O)NC1CCCCC1`, 1.83%.
With `CCN(CCO)Cc1csc2ccccc12`, the “inhibition” value was -5.22%.
Regarding `CCOc1ccccc1OCC(=O)Nc1ccc(S(=O)(=O)Nc2nc(C)cc(C)n2)cc1`, the “inhibition” value is -2.84%.
Consider `CCOCCCNC(=S)Nc1cc(C)cc(C)c1`, for which the “inhibition” value was -14.4%.
Regarding `COc1cccc(-c2nc(-c3ccc(Br)o3)no2)c1`, the “inhibition” value is -17.1%.
With `CCN(CC)c1ccc(/C=C(\C#N)C(=O)NCc2ccco2)cc1` the figure was -8.76%; with `Cc1ccc(NC(=S)NCCc2ccccc2)c(C)c1`, -5.87%; with `CCc1cccc(NC(=O)CCCSc2nc3ccccc3[nH]2)c1`, 11%.
For `Cc1cc(C)cc(-n2c(C)cc(C=C(C#N)C#N)c2C)c1`, the “inhibition” value is -13%.
For the compound `CCCc1cnc(NCCNCC(O)COc2ccc(Cl)c(Cl)c2)nc1` (stereo not drawn), the “inhibition” value was -10.6%.
With `CCC(=O)c1ccc(OCC(O)CNCc2ccc(F)cc2)cc1` (stereo not drawn) the figure was -5.96%; with `CC(=O)Nc1ccc(NS(=O)(=O)c2ccc3c(c2)n(C)c(=O)n3C)cc1`, -12.4%; with `Cc1ccc(NC(NC(=O)c2ccccn2)C(Cl)(Cl)Cl)cc1` (stereo not drawn), -12.7%.
As for `O=C(NCc1ccco1)c1cccc(Nc2nc3ccc(Br)cc3[nH]2)c1`, the figure is -5.31%; as for `Cc1ccc(C(=O)N/N=C/c2ccc([N+](=O)[O-])s2)cc1`, 13.9%.
In the case of `COc1ccc(/C=N/NC(=O)c2ccc3c(c2)OCCO3)cc1[N+](=O)[O-]`, the “inhibition” value was 4.72%.
As for `O=C(NC(=S)N1CCN(c2c(Cl)cccc2[N+](=O)[O-])CC1)c1cccs1`, the figure is -9.8%.
For the compound `O=C(Nc1cnn(Cc2ccc(F)cc2)c1)c1cnccn1`, the “inhibition” value is -5.34%.
Take `Cc1ccccc1-n1nnnc1Sc1nnnn1-c1ccccc1`: the “inhibition” value is 13.9%.
For `O=C1c2ccccc2C(=O)N1CCc1csc(-c2cccc(Cl)c2)n1`, the “inhibition” value is -17.8%.
With `O=C(COC(=O)/C=C/c1ccco1)Nc1cccc([N+](=O)[O-])c1` the figure was 7.24%.
Take `CCOc1ccc2c(c1)nc(SCC(=O)c1ccc(Br)s1)n2C`: the “inhibition” value was -4.82%.
`CC(=O)Nc1c(O)nc(SCC(=O)N2CCN(c3ccc(F)cc3)CC2)[nH]c1=O`: the “inhibition” value was -0.15%.
`Cc1c(Cl)cccc1NC(=O)CSCC(N)=O`: the “inhibition” value was -12.2%.
With `CSCC[C@H](NC(=O)Nc1ccc(C)cc1)C(=O)O` the figure was 9.33%; with `N#Cc1c(N)nc(SCC(=O)NC2CCCCC2)c(C#N)c1-c1ccc(Cl)cc1`, -13.9%; with `CCCCn1c(=N)n(CC(=O)C(C)(C)C)c2ccccc21`, 7.95%.
Take `CCCCCCCCn1c2c(c(=N)c3c1CCC3)CCCC2`: the “inhibition” value is 34.2%.
With `N=c1c2c(n(Cc3ccc(Br)cc3)c3c1CCC3)CCCC2` the figure was 12.1%; with `CCCCn1c(NCCO)nc2ccccc21`, -8.11%; with `CCCCC1CCC(C(=O)Nc2ccccc2)CC1` (stereo not drawn), 5.03%.
`COC(=O)C(C)N1C(=O)S/C(=C\c2cc(C)n(-c3ccccn3)c2C)C1=O` (stereo not drawn): the “inhibition” value is -11%.
Take `Cc1ccc2nc(-c3ccc(Br)o3)oc(=O)c2c1`: the “inhibition” value was -2.46%.
As for `O=C1N=c2ccccc2=C1c1[nH]c(=S)[nH]c1O`, the figure is 2.01%; as for `O=C1c2ccccc2-c2onc3ccc(NCc4ccco4)c1c23`, -2.4%.
As for `CCn1c(=N)n(CC(O)c2ccccc2)c2ccccc21` (stereo not drawn), the figure is -4.05%.
On to `Cc1ccc(/C=C/c2ccc(=O)n(Cc3ccccc3Cl)n2)cc1`, for which the “inhibition” value was 6.88%.
As to `[O-]/[N+](=C\c1ccncc1)c1ccccc1`, the “inhibition” value is -0.55%.
With `CCCn1c(NCCO)nc2ccccc21` the figure was -11.6%.
With `c1csc(C2Nc3cccc4cccc(c34)N2)c1` the figure was -2.56%; with `Brc1ccc(NC2=Nc3ccccc3CC2)cc1`, -2.31%; with `O=C(Nc1cnn(Cc2ccc(Cl)cc2Cl)c1)c1noc2c1CCCC2`, -15.3%.
With `Cc1cccc(-n2c(SCC(N)=O)nc3c(c2=O)C2(CCCC2)Cc2ccccc2-3)c1` the figure was 7.03%; with `COC(=O)c1sccc1NC(=O)c1csc2c1CCCC2`, 0.07%.
On to `COc1ccc(NC(=O)CN2CCCCC2)c([N+](=O)[O-])c1`, for which the “inhibition” value is 5.56%.
For the compound `CC(C)Cc1oc(C(=O)O)cc1CN1CCOCC1`, the “inhibition” value is 1.81%.
With `Oc1ccccc1CN1CCCN(Cc2ccccc2O)C1` the figure was 2.41%; with `Cc1ccc(Oc2ccc3c(c2)C(=O)N(c2ccc(S(=O)(=O)Nc4nccs4)cc2)C3=O)cc1`, -19.4%; with `COc1cc(OC)cc(C(=O)N[C@H](C(=O)OCC(=O)Nc2ccc(C(N)=O)cc2)C(C)C)c1`, -7.59%.
Turning to `COc1ccccc1-n1c(SCc2cc(=O)oc3cc(O)ccc23)nc2ccccc2c1=O`, the “inhibition” value is -5.8%.
As for `COc1cccc(C2C3=C(Nc4[nH]n(-c5ccccc5)c(=O)c42)c2ccccc2C3=O)c1` (stereo not drawn), the figure is 5.13%; as for `CC(C)Oc1cccc(C(=O)NC(=S)Nc2ccccc2)c1`, -7.54%; as for `CC(CO)(CO)NCc1ccc(-c2ccccc2)cc1`, -6.59%.
On to `Cc1cc(C(=O)NCc2ccco2)no1`, for which the “inhibition” value is 4.98%.
As for `Cc1cc(SCC(N)=O)nc(SCC(=O)c2ccccc2)n1`, the figure is -20.2%; as for `COc1ccccc1NS(=O)(=O)c1cccc(C(=O)N/N=C/c2c(C)nn(-c3ccccc3)c2N2CCCC2)c1`, 26.4%.
